# Experimental data published in PubChem BioAssay (EPA / NIEHS).
# Inconclusive results are not listed. Active and inactive are the calls of the source. Rule for the calls: active = hit-call score of the fitted dose curve at least 0.9, where 1 is the maximum; inconclusive = response in the unintended direction; inactive = score below 0.9.
# Experiments:
# [1] = tested on: chicken Androgen Receptor (AR), gene 422165; test: ATG_chAR_XSP1: Attagene TRANS-FACTORIAL Multi-Species (XSP1) HepG2 Assay for chicken Androgen Receptor (AR) (AID 2283768)
# Outline: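 Reporter mRNA read by RT-PCR with fluorescent labelling and capillary electrophoresis 24 h after chemical dosing of transiently transfected HepG2 cells. Chicken AR-Gal4 chimera, partially stimulated with 3 nM 6-alpha-fluorotestosterone; activity fitted upward relative to DMSO.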
# [2] = tested on: zebrafish Androgen Receptor (AR), gene 100005148; test: ATG_zfAR_XSP1: Attagene TRANS-FACTORIAL Multi-Species (XSP1) HepG2 Assay for zebrafish Androgen Receptor (AR) (AID 2283771)
# Experimental: (§1) ATG_XSP1_multi-species_TRANS is a cell-based, multiplexed assay created by modifying the existing Attagene TRANS-FACTORIAL system to include a panel of nuclear receptors from some or all the following species: human (Homo sapiens), mouse (Mus musculus), frog (Xenopus laevis), zebrafish (Danio rerio), chicken (Gallus gallus), and turtle (Chrysemys picta). The ECOTOX-FACTORIAL format uses HepG2, a human liver cell line, with measurements taken at 24 hours after chemical dosing in a 24-well plate. Xsp1 included 3 nM 6-alpha-fluorotestosterone to partially stimulate the androgen receptor.ATG_zfAR_XSP1 is one of 29 assay components measured or calculated from the ATG_XSP1_multi-species_TRANS assay. It is designed to make measurements of mRNA induction, a form of inducible reporter, as detected with fluorescence intensity signals by Reverse transcription polymerase chain reaction (RT-PCR) and Capillary electrophoresis technology.The assay endpoint ATG_zfAR_XSP1 was analyzed in the positive analysis fitting direction relative to DMSO as the negative control and baseline of activity. […] Furthermore, this assay endpoint can be referred to as a primary readout, because this assay has produced multiple assay endpoints where this one serves a reporter gene function. […]
# [3] = target: zebrafish Estrogen Receptor (ESR1), esr1 (gene 259252) (UniProt P57717); test: ATG_zfER1_XSP1: Attagene TRANS-FACTORIAL Multi-Species (XSP1) HepG2 Assay for zebrafish Estrogen Receptor (ESR1) (AID 2283772)
# Outline: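 Trans-activation readout: transfected zebrafish ER-Gal4 drives a UAS reporter in human HepG2 liver cells. After 24 h compound exposure (medium containing 3 nM 6-alpha-fluorotestosterone), induced reporter transcripts were quantified by RT-PCR with capillary electrophoresis, relative to DMSO.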
# [4] = tested on: zebrafish Estrogen Receptor (ESR2B), gene 317733; test: ATG_zfER2b_XSP1: Attagene TRANS-FACTORIAL Multi-Species (XSP1) HepG2 Assay for zebrafish Estrogen Receptor (ESR2B) (AID 2283773)
# Outline: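 Medium contained 3 nM 6-alpha-fluorotestosterone. Reporter mRNA induction by exogenous zebrafish ER2b-Gal4 chimera was read 24 h post-dose in transiently transfected HepG2 cells, using RT-PCR, fluorescent labelling, HpaI digestion and capillary electrophoresis.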
# [5] = tested on: frog Estrogen Receptor (ESR2), gene 100174814; test: ATG_frER2_XSP1: Attagene TRANS-FACTORIAL Multi-Species (XSP1) HepG2 Assay for frog Estrogen Receptor (ESR2) (AID 2283774)
# Outline: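 Reporter mRNA from a multiplexed TRANS system, measured by RT-PCR with fluorescent labelling and capillary electrophoresis, 24 hours after chemical exposure. Human HepG2 liver cells carried exogenous frog ER-Gal4 chimera; medium included 3 nM 6-alpha-fluorotestosterone; increases versus DMSO analysed.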
# [6] = tested on: zebrafish Estrogen Receptor (ESR2A), gene 317734; test: ATG_zfER2a_XSP1: Attagene TRANS-FACTORIAL Multi-Species (XSP1) HepG2 Assay for zebrafish Estrogen Receptor (ESR2A) (AID 2283778)
# Outline: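 Reporter transcripts were quantified by RT-PCR, 6-FAM labelling, HpaI digestion and capillary electrophoresis after 24 h dosing. The cells were HepG2 transiently carrying a zebrafish ER2a–Gal4 construct plus multiplexed UAS reporters; medium contained 3 nM 6-alpha-fluorotestosterone.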
# [7] = target: chicken Estrogen Receptor (ESR1), ESR1 (gene 396099) (UniProt P06212); test: ATG_chERa_XSP1: Attagene TRANS-FACTORIAL Multi-Species (XSP1) HepG2 Assay for chicken Estrogen Receptor (ESR1) (AID 2283779)
# Experimental: as §1, with “receptor.ATG_chERa_XSP1” for “receptor.ATG_zfAR_XSP1”, “ATG_chERa_XSP1” for “ATG_zfAR_XSP1”
# [8] = target: Estrogen receptor (Homo sapiens) (UniProt P03372); test: ATG_hERa_XSP1: Attagene TRANS-FACTORIAL Multi-Species (XSP1) HepG2 Assay for human Estrogen Receptor (ESR1) (AID 2283780)
# Outline: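 Reporter transcripts from multiplexed GAL4-UAS units driven by NR-Gal4 chimeras in transiently transfected HepG2 were measured by RT-PCR with capillary electrophoresis 24 h post-dose, with 3 nM 6-alpha-fluorotestosterone present; gain-of-signal relative to DMSO.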
# [9] = ACEA_AR_agonist_AUC_viability: ACEA Biosciences xCELLigence Real-Time Cell Analysis on Androgen Receptor Agonism for Viability (AID 2283775);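 for AC50: viability read 80 hours after compound addition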
# Outline: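 22Rv1 cells; impedance growth kinetics; 8-pt 1:4 dilutions from 100 uM top final, ≤0.5% DMSO; n = 2; 80 h read; AUC viability, loss-of-signal vs DMSO.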
# [10] = ACEA_AR_antagonist_AUC_viability: ACEA Biosciences xCELLigence Real-Time Cell Analysis on Androgen Receptor Antagonism for Viability (AID 2283776);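 note: 22Rv1 human prostate cancer cells growing on impedance electrode plates; area under impedance growth curve at 80 h after dosing as viability; hits lower the growth signal relative to DMSO meaning cytotoxicity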
# Outline: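 Real-time electrical impedance tracks 22Rv1 proliferation after continuous compound exposure (top 100 uM final, 1:4 steps, 8 concentrations). The 80 h area-under-curve serves as the cytotoxicity readout relative to DMSO.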
# Sequence of Estrogen receptor (Homo sapiens) (P03372 whole entry, looked up, the tested form may be a part): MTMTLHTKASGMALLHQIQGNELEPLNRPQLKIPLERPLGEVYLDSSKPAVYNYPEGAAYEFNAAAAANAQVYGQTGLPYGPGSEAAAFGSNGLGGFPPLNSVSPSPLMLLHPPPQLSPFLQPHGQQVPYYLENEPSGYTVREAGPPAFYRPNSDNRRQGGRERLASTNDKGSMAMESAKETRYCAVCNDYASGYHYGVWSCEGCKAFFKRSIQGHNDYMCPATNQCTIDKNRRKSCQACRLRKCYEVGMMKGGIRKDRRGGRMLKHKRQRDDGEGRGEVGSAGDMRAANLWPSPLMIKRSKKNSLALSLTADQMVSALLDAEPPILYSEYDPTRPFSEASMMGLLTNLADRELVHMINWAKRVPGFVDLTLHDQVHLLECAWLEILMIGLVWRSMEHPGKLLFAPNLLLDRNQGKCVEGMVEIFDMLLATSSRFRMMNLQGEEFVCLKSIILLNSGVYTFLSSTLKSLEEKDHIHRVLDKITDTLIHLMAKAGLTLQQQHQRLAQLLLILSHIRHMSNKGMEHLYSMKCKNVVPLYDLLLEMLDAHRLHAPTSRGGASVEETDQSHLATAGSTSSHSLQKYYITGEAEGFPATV
# Sequence of chicken Estrogen Receptor (ESR1), ESR1 (gene 396099) (P06212 whole entry, looked up): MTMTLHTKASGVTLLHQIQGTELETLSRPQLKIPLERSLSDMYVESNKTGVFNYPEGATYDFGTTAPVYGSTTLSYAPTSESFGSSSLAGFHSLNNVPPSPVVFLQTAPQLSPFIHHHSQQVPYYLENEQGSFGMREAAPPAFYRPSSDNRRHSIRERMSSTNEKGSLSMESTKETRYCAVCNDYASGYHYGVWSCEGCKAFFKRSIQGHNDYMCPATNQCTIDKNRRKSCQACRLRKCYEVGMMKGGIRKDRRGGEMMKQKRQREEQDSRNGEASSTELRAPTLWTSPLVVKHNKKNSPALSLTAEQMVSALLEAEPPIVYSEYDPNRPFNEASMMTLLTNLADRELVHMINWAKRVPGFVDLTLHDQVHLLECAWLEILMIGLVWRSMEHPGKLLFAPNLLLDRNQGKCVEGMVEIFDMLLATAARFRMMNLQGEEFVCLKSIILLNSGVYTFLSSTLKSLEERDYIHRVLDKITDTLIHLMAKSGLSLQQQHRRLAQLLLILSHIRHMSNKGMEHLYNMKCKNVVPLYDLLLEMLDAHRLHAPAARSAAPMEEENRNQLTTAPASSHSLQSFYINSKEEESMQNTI
# Sequence of zebrafish Estrogen Receptor (ESR1), esr1 (gene 259252) (P57717 whole entry, looked up, the tested form may be a part): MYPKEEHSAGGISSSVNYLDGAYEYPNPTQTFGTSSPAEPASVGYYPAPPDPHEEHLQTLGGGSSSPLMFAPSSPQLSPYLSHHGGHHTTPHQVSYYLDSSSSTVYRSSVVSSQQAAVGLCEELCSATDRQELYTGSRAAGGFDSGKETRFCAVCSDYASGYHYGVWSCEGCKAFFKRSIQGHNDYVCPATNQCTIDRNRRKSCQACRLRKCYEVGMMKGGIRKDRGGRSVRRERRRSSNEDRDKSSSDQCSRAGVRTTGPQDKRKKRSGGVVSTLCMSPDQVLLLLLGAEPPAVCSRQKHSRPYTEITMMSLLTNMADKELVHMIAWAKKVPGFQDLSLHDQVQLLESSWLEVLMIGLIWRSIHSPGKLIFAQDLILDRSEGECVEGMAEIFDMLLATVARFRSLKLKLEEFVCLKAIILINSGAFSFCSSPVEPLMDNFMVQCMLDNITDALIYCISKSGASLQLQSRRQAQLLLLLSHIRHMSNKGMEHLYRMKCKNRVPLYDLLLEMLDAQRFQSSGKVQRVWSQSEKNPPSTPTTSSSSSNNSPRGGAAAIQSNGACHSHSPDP
smiles,measurement,setting,value
O=P(Oc1ccccc1)(Oc1ccccc1)Oc1ccccc1,outcome,[1],inactive
same,outcome,[2],inactive
same,outcome,[3],inactive
same,AC50,[4],5.84 µM (active)
same,AC50,[5],2.77 µM (active)
same,outcome,[6],inactive
same,AC50,[7],0.8 µM (active)
same,AC50,[8],0.991 µM (active)
CCOP(=S)(OCC)SCSCC,AC50,[9],83.4 µM (active)
same,outcome,[10],inactive
O=[N+]([O-])c1ccc(Cl)c(Cl)c1,outcome,[9],inactive
same,outcome,[10],inactive
CCCCCCCc1ccc(O)cc1,AC50,[9],29.2 µM (active)
same,AC50,[10],50 µM (active)
OCC1CO1 (stereo unspecified),outcome,[9],inactive
same,outcome,[10],inactive
O=c1ssc(Cl)c1Cl,AC50,[9],0.671 µM (active)
same,outcome,[10],inactive
ClC1=C(Cl)C2(Cl)C3C(Cl)C(Cl)CC3C1(Cl)C2(Cl)Cl (stereo unspecified),AC50,[9],11.9 µM (active)
same,AC50,[10],13.6 µM (active)
CCCCC(CC)COP(=O)(Oc1ccccc1)Oc1ccccc1 (stereo unspecified),outcome,[9],inactive
same,AC50,[10],16.6 µM (active)
O=C(O)C1C(C(=O)O)C2(Cl)C(Cl)=C(Cl)C1(Cl)C2(Cl)Cl (stereo unspecified),outcome,[9],inactive
same,outcome,[10],inactive
CCOC(=O)c1ccccc1N,outcome,[9],inactive
CCCCN(CCCC)N=O,outcome,[9],inactive
same,outcome,[10],inactive
CCCCOCC1CO1 (stereo unspecified),outcome,[9],inactive
same,outcome,[10],inactive
Cc1ccc([N+](=O)[O-])cc1C,outcome,[9],inactive
same,outcome,[10],inactive
CC(Cc1ccc(OCC(=O)O)cc1)NCC(O)c1csc(C(F)(F)F)n1 (stereo unspecified),outcome,[9],inactive
same,outcome,[10],inactive
CCCCN(CC)C(=O)SCCC,outcome,[9],inactive
same,outcome,[10],inactive
ClC(Cl)(Cl)c1ccccc1,outcome,[9],inactive
same,outcome,[10],inactive
O=S(=O)(c1ccc(O)cc1)c1ccc(O)cc1,outcome,[9],inactive
CCCN(CCC)c1c([N+](=O)[O-])cc(C(C)C)cc1[N+](=O)[O-],AC50,[9],45.2 µM (active)
same,AC50,[10],58.7 µM (active)
CC1(C)CN=C(NN=C(/C=C/c2ccc(C(F)(F)F)cc2)/C=C/c2ccc(C(F)(F)F)cc2)NC1,AC50,[9],12.6 µM (active)
same,AC50,[10],11.1 µM (active)
O=C(O)CF,outcome,[9],inactive
same,outcome,[10],inactive
CCCCc1ccc(O)cc1,outcome,[9],inactive
same,AC50,[10],8.13 µM (active)
O=P1(N(CCCl)CCCl)NCCCO1 (stereo unspecified),outcome,[9],inactive
same,outcome,[10],inactive
O=C(CBr)OCc1ccccc1,outcome,[9],inactive
c1ccc2c(c1)Nc1ccccc1S2,outcome,[9],inactive
same,AC50,[10],21.7 µM (active)
CCOP(=S)(Oc1ccc([N+](=O)[O-])cc1)c1ccccc1 (stereo unspecified),AC50,[9],50 µM (active)
same,AC50,[10],14.9 µM (active)
Nc1cc2c3c(c1)C(c1ccccc1)=N[C@@H](NC(=O)c1cccnc1)C(=O)N3CC2,outcome,[9],inactive
same,outcome,[10],inactive
Cc1cccc(N)c1,outcome,[9],inactive
same,outcome,[10],inactive
CO/N=C(/C(=O)OC)c1ccccc1COc1ccccc1C,outcome,[9],inactive
same,outcome,[10],inactive
Cc1ccc(N)cc1N,outcome,[10],inactive
Nc1ccc(Cl)cc1,AC50,[9],5.62 µM (active)
same,AC50,[10],8.97 µM (active)
CCCCN(CCCC)SN(C)C(=O)Oc1cccc2c1OC(C)(C)C2,AC50,[9],57.4 µM (active)
same,AC50,[10],49.2 µM (active)
Nc1ccc2ccccc2c1,outcome,[10],inactive
CCNc1nc(Cl)nc(NC(C)(C)C)n1,outcome,[9],inactive
same,outcome,[10],inactive
c1cc2c3c(cccc3c1)CC2,outcome,[9],inactive
same,outcome,[10],inactive
CSC(C)(C)C=NO,outcome,[9],inactive
same,outcome,[10],inactive
CCCCOCCOP(=O)(OCCOCCCC)OCCOCCCC,outcome,[9],inactive
same,outcome,[10],inactive
[N-]=[N+]=[N-],outcome,[9],inactive
same,AC50,[10],50 µM (active)
CCOc1ccc(C(C)(C)COCc2cccc(Oc3ccccc3)c2)cc1,outcome,[9],inactive
same,AC50,[10],50 µM (active)
CN(C)C(=O)Cl,outcome,[10],inactive
CCC1(c2ccccc2)C(=O)N=C(O)NC1=O (stereo unspecified),outcome,[9],inactive
same,outcome,[10],inactive
CCOC(=O)c1ccccc1C(=O)OCC,outcome,[10],inactive
CCCCC(CC)COC(=O)c1c(Br)c(Br)c(Br)c(Br)c1C(=O)OCC(CC)CCCC (stereo unspecified),outcome,[10],inactive
CC(Cl)(Cl)C(=O)O,outcome,[10],inactive
O=[N+]([O-])c1ccccc1,outcome,[9],inactive
same,outcome,[10],inactive
CCN(CC)c1ccccc1,outcome,[10],inactive
FC(F)(F)c1ccc(Cl)cc1,outcome,[10],inactive
O=C(O)C(Cl)Cl,outcome,[9],inactive
same,outcome,[10],inactive
ClC(Cl)c1ccccc1,outcome,[9],inactive
same,outcome,[10],inactive
CCC(C)(C)c1ccc(O)cc1,AC50,[9],67 µM (active)
same,AC50,[10],71.7 µM (active)
COC(N)=O,outcome,[10],inactive
O=S1(=O)OCC2C(CO1)C1(Cl)C(Cl)=C(Cl)C2(Cl)C1(Cl)Cl (stereo unspecified),outcome,[10],inactive
c1nc[nH]n1,outcome,[10],inactive
CC(C)(C)N(NC(=O)c1ccc(Cl)cc1)C(=O)c1ccccc1,outcome,[9],inactive
same,outcome,[10],inactive
O=P(OCC(Br)CBr)(OCC(Br)CBr)OCC(Br)CBr (stereo unspecified),AC50,[9],23.3 µM (active)
same,outcome,[10],inactive
COCCOCCO,outcome,[10],inactive
